Data reported in PubChem BioAssay (NCATS).
Inconclusive results are not listed. Active and inactive are the calls of the source. Calls follow the shape of the dose curve; as a rule, active = well fitted inhibition curve with a large enough effect; inconclusive = small, poorly fitted or top-dose-only effect; inactive = flat fitted curve, though single readings scatter. Where a SMILES comes first, the peptide text is derived from it. [ ]: non-standard residue; d: D form. pGlu = O=C1CC[C@@H](C(=O)O)N1
% is scaled to controls: 0 for no effect and ±100 for the full control effect; potency is read from the fitted curve at half-maximal effect.

These molecules were tested on CRL-7250 (assay: Cytotoxic Profiling of Annotated Libraries Using Quantitative High-Throughput Screening (AID 1296008; also: nearly all actives have a fitted effect of over 60% in size)). Details: Five cell lines viability, CellTiter-Glo ATP luminescence, 48-72 h; max response: active compounds read low.
How it was run: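 Cytotoxicity was measured as CellTiter-Glo ATP luminescence, read after 10 min at room temperature. Compound treatment of the cells lasted 48 or 72 hr at 37 degrees Celsius in a qHTS format.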
`COC(=O)CCCCC(CCSS/C(CCO)=C(\C)N(C=O)Cc1cnc(C)nc1N)SC(C)=O` (configuration not stated) was tested, and the outcome was “inactive”.
`CC(C)NC(=O)c1ccc(C=O)cc1` was tested, and the max response was -4.83% (inactive).
With `Cc1ncc(CO)c(CO)c1O` the max response was 1.45% (inactive).
`CCOC(=O)NNc1nncc2ccccc12` was tested, and the max response was -0.257% (inactive).
For `C/C(=C1\CCOC(=O)S1)N(C=O)Cc1cnc(C)nc1N`, the max response was -21.8% (inactive).
For `C/C(=N\O)[C@@H](C)NCC(C)(C)CN[C@H](C)/C(C)=N/O`, the outcome was “inactive”.
With `CCS(=O)(=O)c1ccc(OC)c(C(=O)OC)c1` the max response was 0.361% (inactive).
For `O=C1Nc2ccccc2C1(c1ccc(O)cc1)c1ccc(O)cc1`, the Potency was 23.7 µM (active).
`CC(=O)/C=C/C=C1/C2CCC(C2)C1(C)C` (configuration not stated) was tested, and the max response was -8.75% (inactive).
With `CC(Oc1c(Cl)cccc1Cl)C1=NCCN1` (configuration not stated) the max response was -2.82% (inactive).
`Cn1cc(S(C)=O)c(=O)c2ccc(F)cc21` (configuration not stated) was tested, and the max response was -2.16% (inactive).
For `CCN(CC)CCN`, the max response was 3.12% (inactive).
For `CCOc1c(N2CCOCC2)cnn(C)c1=O`, the max response was -1.71% (inactive).
With `O=C(O)c1ccccc1Nc1cc(Cl)ccc1C(=O)O` the max response was 2.83% (inactive).
For `COCCOCC(OC)OC`, the max response was -5.92% (inactive).
In the case of `CC(C)C(=O)Nc1cccc(C2CN3CCSC3=N2)c1` (configuration not stated), the max response is reported as -9.12% (inactive).
In the case of `Oc1ccc(CCNCCCCCCNCCc2ccccc2)cc1O`, the max response is reported as -8.57% (inactive).
With `O=C(CCCCC(=O)Nc1c(I)cc(I)c(C(=O)O)c1I)Nc1c(I)cc(I)c(C(=O)O)c1I` the max response was 2.98% (inactive).
`Cc1ccccc1C(=O)N1CC/C(=N\OS(=O)(=O)O)c2ccc(Cl)cc21` was tested, and the max response was 3.76% (inactive).
In the case of `Cc1nc(C2CCCCC2)c(-c2ccc(S(N)(=O)=O)c(F)c2)o1`, the max response is reported as -4.52% (inactive).
`CCNC(=O)[C@@H]1CCCN1C(=O)[C@H](CCCN=C(N)N)NC(=O)[C@H](CC(C)C)NC(=O)CNC(=O)[C@H](Cc1ccc(O)cc1)NC(=O)[C@H](CO)NC(=O)[C@H](Cc1c[nH]c2ccccc12)NC(=O)[C@H](Cc1cnc[nH]1)NC(=O)[C@@H]1CCC(=O)N1` ([pGlu]HWSYGLRP-NHEt) was tested, and the outcome was “inactive”.
With `CCN1C(=O)c2ccccc2C1Nc1ccc(OCCN2CCCCC2)cc1` (configuration not stated) the max response was -2.5% (inactive).
`O=C(Oc1ccccc1)c1cccc(C(=O)Oc2ccccc2)c1` was tested, and the max response was -12.1% (inactive).
With `CC(=O)N[C@@H](CCC(N)=O)C(=O)O` the max response was -5.46% (inactive).
With `CCCCCN(CCCOC)C(=O)C(CCC(=O)O)NC(=O)c1ccc(Cl)c(Cl)c1` (configuration not stated) the max response was -0.363% (inactive).
In the case of `CCOC(=O)N1CCC(Nc2ccc(Cl)cc2N)CC1`, the max response is reported as 2.37% (inactive).
For `CC(C)(C)c1nnc(NS(=O)(=O)c2ccccc2)s1`, the max response was 4.99% (inactive).
In the case of `CCn1ccc(NS(=O)(=O)c2ccc(N)cc2)nc1=O`, the max response is reported as 4.48% (inactive).
For `COC(=O)c1c(Cl)c(Cl)c(C(=O)OC)c(Cl)c1Cl`, the max response was -7.84% (inactive).
For `O=C(NN1CCCC1)NS(=O)(=O)c1ccc(Cl)cc1`, the max response was -14.3% (inactive).
For `CN(C)CCN1CCN(c2cccc(Cl)c2)C1=O`, the max response was -6.51% (inactive).
For `CN1C(CSCC(F)(F)F)Nc2cc(Cl)c(S(N)(=O)=O)cc2S1(=O)=O` (configuration not stated), the max response was -17.8% (inactive).
For `Nc1cc(C(F)(F)F)ccc1S`, the max response was -0.153% (inactive).
For `CCCc1ncc(C(=O)O)s1`, the max response was -9.12% (inactive).
`CCNC(=O)NCCCOc1cccc(CN2CCCCC2)c1` was tested, and the max response was -12.2% (inactive).
In the case of `O=C(O)C(=O)Nc1cccc(-c2nn[nH]n2)c1`, the max response is reported as -0.0138% (inactive).
With `C/C=C(/C(=C/C)c1ccc(OC(C)=O)cc1)c1ccc(OC(C)=O)cc1` the max response was 0.166% (inactive).
